Source: PubChem (National Center for Advancing Translational Sciences (NCATS))
Rows were chosen to be rich in hits. Some 2.1% of all compounds tested hit in one or more screens of this group.
TDP-43 yeast inh: rescues yeast growth from TDP-43 toxicity | AID 652104 | Potency, µM (series often up to 46.1 µM), without a hit: top-dose growth rescue (activation), most hits filed as activators | hit rate 1.8% among 410,000 | TDP-43 expressing yeast growth rescue, BacTiter-Glo, 24 h; also: % of control where 0% means no effect; nearly all actives have a fitted effect of over 50% in size
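Galactose-induced TDP-43 yeast, OD600=0.02, compound pinned; 24 hr, 30 deg C; BacTiter-Glo luminescence for growth. Inhibitors of TDP-43 toxicity read as activators.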
aSyn yeast inh: inhibitors of alpha-synuclein toxicity in yeast; Yeast expressing alpha-synuclein, growth rescue, BacTiter-Glo, 24 h; hit rate 0.14% among 370,000; Potency, µM (top dose mostly 46.1 µM), for the others: at the top dose growth rescue (activation), actives largely listed as activators; also: % of control where 0% means no effect; nearly all actives have a fitted effect of over 65% in size
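Rescue of yeast growth: cells expressing toxic alpha-synuclein, induced in galactose at OD600 0.02, incubated with compound 24 h at 30 C. ATP luminescence quantified growth; inhibitors of toxicity appear as activators.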
FUS suppressor: rescues growth of FUS-expressing yeast. Potency, µM (series often up to 76.6 µM), most hits filed as activators. hit rate 0.24% among 390,000. S. cerevisiae FUS-expressing, growth rescue, OD600, 24 h;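 also: plate controls were DMSO vehicle for no effect and reference control for full effect; nearly all actives have a fitted effect of over 55% in size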
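Yeast expressing FUS under galactose induction, OD 0.005 in 2% galactose medium; compounds in a dilution series, 24 h at 30C. Growth rescue by absorbance at 600 nm; CP55940 positive control, DMSO negative.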
Abeta rescue: restores growth of yeast expressing A-beta42 peptide. Potency, µM (doses to about 46.1 µM), usual class: activators. hit rate 0.063% among 410,000. yeast expressing A-beta42, growth rescue, OD600, 48 h; response scale: 0% DMSO, 100% iron-clioquinol control; also: nearly all actives have a fitted effect of over 55% in size
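Yeast growth medium received pinned compounds, then yeast cells expressing toxic A-beta were added; plates incubated at 30 C for 48 hr. Growth read as absorbance at 600 nm, normalized to DMSO and equimolar FeCl3 plus clioquinol controls.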
* hit, by the source's call; [ ] = remark or other dose. Calls follow the shape of the dose curve; as a rule, active = well fitted curve in the direction sought with a large enough effect; inconclusive = small, poorly fitted or top-dose-only effect, or another doubt; inactive = no such curve, though single readings can be large; an effect the other way counts as inactive or inconclusive. Potency is read from the fitted curve at half-maximal effect.

`CC1(C)CC2CC(C)(CN2C(=O)COC(=O)c2ccc(O)cc2O)C1` (stereo unspecified) gave TDP-43 yeast inh 18.6%, aSyn yeast inh -11.2%, FUS suppressor inactive and Abeta rescue 10µM*.
Screening CCCCCc1ccc(-c2ccc(=O)[nH]n2)cc1 returned TDP-43 yeast inh 17.8µM*, aSyn yeast inh 1.7%, FUS suppressor inactive and Abeta rescue inactive.
CCCC(=O)NC(=S)NNC(=O)c1ccc([N+](=O)[O-])cc1 was read as TDP-43 yeast inh 14.9%, aSyn yeast inh 20µM*, FUS suppressor inactive and Abeta rescue inactive.
Screening COc1ccc2[nH]c(C(=O)N/N=C/c3ccc(OC)c(O)c3)cc2c1 returned TDP-43 yeast inh 12.5%, aSyn yeast inh -0.6%, FUS suppressor inactive and Abeta rescue inactive.
`COc1ccc(-c2nc(C)c(CCNC(=O)c3c(F)cccc3F)s2)cc1` gave TDP-43 yeast inh 10µM*, aSyn yeast inh -0.8%, FUS suppressor inactive and Abeta rescue inactive.
For Nc1ccc2c(c1)C/C(=C/c1ccco1)C2=O the results were TDP-43 yeast inh -15.3%, aSyn yeast inh -7.8% and Abeta rescue inactive.
For O=C1CCc2cc(S(=O)(=O)NCCc3ccccc3)cc3c2N1CC3 the results were TDP-43 yeast inh 7.4%, aSyn yeast inh -0.5%, FUS suppressor inactive and Abeta rescue inactive.
Screening Cc1cc(=O)oc2cc(OCCCC[n+]3ccccc3)ccc12 returned TDP-43 yeast inh -10.4%, aSyn yeast inh -11.8%, FUS suppressor inactive and Abeta rescue inactive.
`COc1ccccc1C(=O)COC(=O)c1cnc(C)cn1` gave TDP-43 yeast inh 9.6%, aSyn yeast inh -5.6%, FUS suppressor inactive and Abeta rescue inactive.
Cc1nc(N)sc1-c1csc(Nc2ccccn2)n1 was read as TDP-43 yeast inh 9.4%, aSyn yeast inh 4.1%, FUS suppressor inactive and Abeta rescue inactive.
`CCOc1ccc(NC(=O)c2cnsn2)cc1` gave TDP-43 yeast inh 9.3%, aSyn yeast inh 2.7%, FUS suppressor inactive and Abeta rescue inactive.
For Clc1ccc(-c2cn3c(n2)CCC3)cc1 the results were TDP-43 yeast inh -7.3%, aSyn yeast inh -21.2%, FUS suppressor inactive and Abeta rescue inactive.
For CC(C)c1cccc(C2=CC(=O)C[C@H](c3ccc(F)cc3)C2)c1 the results were TDP-43 yeast inh 13.1%, aSyn yeast inh -10.1%, FUS suppressor inactive and Abeta rescue inactive.
Screening O=C(COc1ccc(Cl)cc1)NNC(=O)c1ccccn1 returned TDP-43 yeast inh 14.1µM*, aSyn yeast inh inconclusive, FUS suppressor inactive and Abeta rescue inconclusive.
Screening CCOC(=O)c1sc(Nc2ccccc2Cl)nc1C returned TDP-43 yeast inh 20µM*, aSyn yeast inh -2.8%, FUS suppressor inactive and Abeta rescue inactive.
CCCC(=O)Nc1sc(Cc2ccccc2)c(C)c1C(N)=O was read as TDP-43 yeast inh 17.8µM*, aSyn yeast inh -19.5%, FUS suppressor inactive and Abeta rescue inactive.
For c1ccc(-n2ncc3c(N4CCN(CCOc5cccc6ccccc56)CC4)ncnc32)cc1 the results were TDP-43 yeast inh 20µM*, aSyn yeast inh -0.8%, FUS suppressor inactive and Abeta rescue inactive.
Screening O=C1C=C(c2cccc(Br)c2)C[C@@H](c2ccc3c(c2)OCO3)C1 returned TDP-43 yeast inh 11.2µM*, aSyn yeast inh 13.4%, FUS suppressor inactive and Abeta rescue inactive.
Screening CC(=O)c1ccc(-c2c(CCO)sc3ccccc23)cc1 returned TDP-43 yeast inh 12.6µM*, aSyn yeast inh 14.5%, FUS suppressor inactive and Abeta rescue inactive.
For Oc1ccc(-c2nccc(-c3cccs3)n2)cc1 the results were TDP-43 yeast inh 12.6µM*, aSyn yeast inh -2.1%, FUS suppressor inactive and Abeta rescue inactive.
Cc1cccc(N2CCN(c3ncnc4c3nc3n4CCCCC3)CC2)c1C was read as TDP-43 yeast inh 22.4µM*, FUS suppressor inactive and Abeta rescue inactive.
Screening CCN1CCCC1CN(Cc1cc2ccc(C)c(C)c2[nH]c1=O)C(=O)Nc1ccccc1OC (stereo unspecified) returned TDP-43 yeast inh -23.2%, aSyn yeast inh 0.1%, FUS suppressor 10µM* and Abeta rescue inactive.
O=C(/C=C/c1cccs1)NC(=S)NNC(=O)Cc1cccs1 was read as TDP-43 yeast inh 11.2µM*, aSyn yeast inh inconclusive, FUS suppressor inactive and Abeta rescue inconclusive.
`Cc1ccc(-c2csc(C(O)(c3ccccc3)C(F)(F)F)n2)cc1C` (stereo unspecified) gave TDP-43 yeast inh -91.9%, aSyn yeast inh -61.1%, FUS suppressor inactive and Abeta rescue inactive.
CCOC(=O)C1=C(COC(=O)c2ccc([N+](=O)[O-])s2)NC(=O)NC1C (stereo unspecified) was read as TDP-43 yeast inh 20µM*, aSyn yeast inh -73.8%, FUS suppressor inactive and Abeta rescue inactive.
Screening CC1(C(=O)NS(=O)(=O)c2cccc(F)c2)CCN1C(=O)c1ccccc1CCc1ccccc1 (stereo unspecified) returned TDP-43 yeast inh inconclusive, aSyn yeast inh -26.2%, FUS suppressor inactive and Abeta rescue inactive.
CCOc1cccc(=O)c2c(C)n(C)c(C)c12 was read as TDP-43 yeast inh -30.4%, aSyn yeast inh 0.0%, FUS suppressor inconclusive and Abeta rescue inactive.
For c1ccc2c(-c3csc(-c4ccncc4)n3)c[nH]c2c1 the results were TDP-43 yeast inh 3.98µM*, aSyn yeast inh 15.0%, FUS suppressor inactive and Abeta rescue inactive.
O=C(Cc1ccccc1)n1nc(-c2ccco2)nc1SCc1ccccc1 was read as TDP-43 yeast inh 11.2µM*, aSyn yeast inh -0.5%, FUS suppressor inactive and Abeta rescue inactive.
Screening C=C1C(=O)[C@]23C[C@H]1CC[C@H]2[C@]1(C)[C@@H](OC(C)=O)CC[C@@](C)(C(=O)O)[C@H]1C[C@@H]3O returned TDP-43 yeast inh 11.2µM*, aSyn yeast inh inconclusive, FUS suppressor inactive and Abeta rescue inactive.
Screening OC(c1ccccc1)(c1nc(-c2ccc3ccccc3c2)cs1)C(F)(F)F (stereo unspecified) returned TDP-43 yeast inh -7.9%, aSyn yeast inh 17.3%, FUS suppressor inactive and Abeta rescue inactive.
For O=C(Nc1ccc(Cl)c(Cl)c1)OCc1cnc(Cl)s1 the results were TDP-43 yeast inh -19.4%, aSyn yeast inh -13.2%, FUS suppressor inactive and Abeta rescue inactive[9.22 µM].
For Cc1nn(C)c(C(=O)Nc2ccc(S(=O)(=O)NC34CC5CC(CC(C5)C3)C4)cc2)c1Br the results were TDP-43 yeast inh 4.2%, aSyn yeast inh 22.4µM*, FUS suppressor inactive and Abeta rescue inconclusive.
Cc1ccc(C)c(N2CCN(C(=O)C3CCCN(c4ncnc5c4nc4n5CCCCC4)C3)CC2)c1 (stereo unspecified) was read as TDP-43 yeast inh 25.1µM*, aSyn yeast inh 1.8%, FUS suppressor inconclusive and Abeta rescue inactive.
